Source: PubChem (National Center for Advancing Translational Sciences (NCATS))
Shown are actives, neighbours in structure and some others; about 10% of the full set was active somewhere.
G9a block: inhibitors of human histone lysine methyltransferase G9a; Q96KQ7; G9a H3K9 monomethylation, AlphaScreen, 2 h; Potency, µM (doses to about 102 µM), actives largely listed as inhibitors; actives 8.8% (n = 350,000); further: nearly all actives have a fitted effect of over 75% in size
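Quantitative HTS format: methyltransferase activity on a biotin-tagged H3K9 peptide is measured by AlphaScreen, using a rabbit anti-monomethyl-H3K9 antibody with streptavidin donor and anti-IgG acceptor beads. Final levels are 20 nM enzyme, 500 nM peptide, 20 uM SAM; 2 h RT.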
GLS inh: inhibitors of human glutaminase (GLS). GLS enzymatic activity, qHTS titration. actives 0.21% (n = 410,000). O94925. Potency, µM (titrated, usually from 45.5 µM), hits mostly inhibitors
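Coupled fluorescence readout: glutamate oxidase/HRP/Amplex Red detect glutamate formed by hKGA from L-glutamine (1 mM solution added). Buffer 45 mM KH2PO4 pH 8.2, 0.02% Tween-20; reads at t0 and 30 min RT.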
HP1b chromo inh: blocks HP1-beta chromodomain binding to methylated histone tails; AlphaScreen HP1-beta / biotin-H3K9me3 peptide binding; Potency, µM (doses to about 114 µM), usual class: inhibitors; actives 0.56% (n = 390,000); further: nearly all actives have a fitted effect of over 70% in size
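Compound inhibition of the preformed complex between 50 nM HP1-beta and 50 nM biotinylated H3K9me3 peptide was read by AlphaScreen. Buffer was PBS pH 7.4 with 0.01% Tween-20. Incubations ran 30 min at room temperature, with 10 ug/mL donor/acceptor beads.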
JMJD2A Tudor: JMJD2A Tudor domain (human) inhibition | O75164 | actives 4.4% (n = 390,000) | Potency, µM (highest dose often 114 µM), most hits filed as inhibitors | AlphaScreen JMJD2A-Tudor / H3K4me3 peptide binding; further: nearly all actives have a fitted effect of over 50% in size
BAZ2B inh: inhibitors of human BAZ2B bromodomain; actives 4.4% (n = 360,000); AlphaScreen BAZ2B-H3K14Ac peptide displacement; Potency, µM (series often up to 114 µM), actives largely listed as inhibitors; AID 504333; further: nearly all actives have a fitted effect of over 60% in size
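Compounds, titrated to a top concentration of 110 uM, were incubated 30 min at room temperature with preformed BAZ2B/acetyl-K14 H3 peptide complex (50 nM each). Proximity signal was measured by AlphaScreen after 20 min with beads.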
A number is an active result; . = inactive; ? = inconclusive; / = no result given; ! = not active in a repeat; [ ] = another dose, or the depositor's remark. The call rests on the fitted dose curve; in most records, active means well fitted curve in the direction sought with a large enough effect; inconclusive means small, poorly fitted or top-dose-only effect, or another doubt; inactive means no such curve, though single readings can be large; an effect the other way counts as inactive or inconclusive.

SMILES	G9a block	GLS inh	HP1b chromo inh	JMJD2A Tudor	BAZ2B inh
Cc1c(C(=O)N2CCCC2)sc(NC(=O)c2cccs2)c1C#N	.[12.7 µM]	.	.	.	.
CCOc1ccc(NCC2CCOC(C)(C)C2)cc1 (stereo unspecified)	7.1µM	.	.	.	?
COc1ccc(CN2CCN(C(=O)CC(C)C)CC2)cc1Br	10µM	.	.	79µM	?
O=C(Cn1cnc2sc(-c3ccccc3)cc2c1=O)N1CCOCC1	.[12.7 µM]	.	.	.	.
CCn1ncc(CN2CCC(Oc3ccc(C(=O)N4CCCC4)cc3)CC2)c1C	.[0.0925 µM]	.	.	.	.
COc1ccc(/C=C/C(=O)NCC(=O)N2CCC(N(C)CCN3CCOCC3)CC2)cc1OC	7.94µM	.	?	?	50.1µM
Cc1ccc(-c2ccc(CCC(=O)O)n2-c2ccc(O)cc2)cc1	?	.	.	?	?
COc1ccc2nc(N=Nc3ccc(N(C)C)cc3)sc2c1	22.4µM	.	.	?	?
CC(=O)OC1C2CCC1C([N+]1(C)CCCCC1)CC2 (stereo unspecified)	32µM	.	71µM	25µM	.
CCSCc1nc2ccccn2c1Br	12.6µM	.	.	.	?
c1ccc(Oc2cccc(OCCCn3cncn3)c2)cc1	.[12.7 µM]	.	.	.	.
O=C(Nc1ccccc1C(=O)N1CCN(CCO)CC1)c1cccc([N+](=O)[O-])c1	/	.	.	.	.
O=C(CSc1nnc(C2CC2)n1-c1ccccc1)NCc1ccco1	79µM	.	.	.	.
Cc1nnc(NC(=O)c2ccccc2)s1	.	.	.	.	.
N#CC1=C(N)C(C#N)(C#N)C(c2ccc[nH]2)C2CCCC=C12 (stereo unspecified)	35µM	.	.	.	.
CNc1ccc(Br)cc(C(=O)/C=C/c2cccc(OC)c2OC)c1=O	8.9µM	/	.	.	40µM
O=[N+]([O-])c1cccc(C2(O)COc3ccccc3O2)c1 (stereo unspecified)	.	.	.	.	.
CCn1c(CCc2nc3ccccc3[nH]2)n[nH]c1=S	?	.	.	4µM	.
O=C(NCc1ccc(F)cc1)c1cccc2c1C(=O)c1ccc(N3CCC(N4CCCCC4)CC3)cc1S2(=O)=O	/	.	/	/	/
O=C(CSc1ccccc1C(=O)O)NCc1ccccc1	.	.	.	.	.
COc1ccccc1C(=O)C1Nc2ccccc2-c2nnc(SC)nc2O1 (stereo unspecified)	7.08µM	.	.	.	.
c1ccc(-c2ccccc2OCCOCCN2CCCCC2)cc1	?	.	?	3.2µM	.
COc1ccc(/C=C/C(=O)NC(=S)NNC(=O)c2c(-c3ccccc3)noc2C)cc1	?	.	.	.	.
COC(=O)/C(=C\C(=O)c1ccccc1)Nc1ccc(OC)cc1	14µM	.	?	35µM	40µM
O=C(CSc1nnc(SCc2ccccc2)s1)N/N=C/C=C\c1ccco1	10µM	.	?	13µM	14µM
SMILES	G9a block	GLS inh	HP1b chromo inh	JMJD2A Tudor	BAZ2B inh
COc1ccc(C(=O)NCCOc2ccccc2Cl)c(OC)c1OC	.	.	.	.	.
CCCN(CC(=O)Nc1ccccc1OC)C(=O)c1cc2ccccc2o1	.	.	.	.	.
CC(=O)Nc1nc(-c2ccccc2)nc(C)c1C(C)=O	.[12.7 µM]	.	.	?	.
COc1ccc(-c2nc3ccccc3nc2-c2ccccc2)cc1OC	.	.	.	.	.
COc1ccc(NC(=O)Cc2coc3cc(C)c(C(C)C)cc23)cc1S(=O)(=O)N1CCOCC1	10µM	.	.	.	?
CCC(=O)c1ccccc1OCCCCn1cncn1	8.9µM	.	?	5.6µM	28µM
CCN(CC)c1ccc(C2C3CCCCC3(O)CCN2C(=O)c2cccs2)cc1 (stereo unspecified)	50µM	.	.	?	?
O=C(Nc1ccccc1N1CCCC1)c1cccc(F)c1	35µM	.	.	.	?
